EWS-Fli block = EWS/Fli transcriptional activity inhibition; A673 NR0B1-luciferase reporter, viability-normalised; inhibition, % at 12.6 µM; hit rate 0.67% among 350,000; AID 651661;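 active = mean inhibition of at least 50% after viability correction, with every replicate also passing that limit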;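 also: firefly luciferase signal divided by Alamar Blue viability fluorescence both relative to DMSO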
PAX8 inh HTS = PAX8 transcriptional activity inhibition | RMG-I TPO-luciferase reporter, SteadyGlo, 24 h | inhibition, % at 12.6 µM | hit rate 1.2% among 360,000;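 active = mean replicate inhibition at least 60% with every replicate also reaching 60%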;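 also: luciferase light reporting Pax8 driven TPO promoter activity; plate controls were median of neutral control wells for no effect and mitoxantrone controls for full effect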
Shn3 inh set2 = inhibitors of Schnurri-3 3'UTR reporter in osteoblasts. Clone20 osteoblast Shn3 3'UTR firefly luciferase, 24 h. inhibition, % at 12.5 µM. hit rate 0.52% among 360,000;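 active = mean inhibition of at least 75% with every replicate also reaching 75%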;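 also: 0% = median of neutral control wells and 100% = pilot-screen positive control compound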
MITF TRPM1 inh = reduces MITF-dependent TRPM1 promoter luciferase signal | SK-MEL-5 TRPM1 promoter luciferase, 24 h | inhibition, % at 12.5 µM | hit rate 0.83% among 330,000 | AID 488899;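 active = mean inhibition across replicates of 60% or more, whatever share of single replicates reaches that level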
Peg3 prom inh-1 = reduces Peg3 promoter-driven luciferase expression in HeLa. hit rate 1.7% among 360,000. HeLa PEG-Prom luciferase reporter, luminescence, overnight. AID 588405. inhibition, % at 20 µM;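 active = inhibition of at least 50% at 20 µM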
ABHD5-PLIN5 inh = ABHD5-PLIN5 protein interaction inhibition; Split G. princeps luciferase complementation, luminescence, 4 h; inhibition, % at 4 µM; hit rate 0.78% among 360,000;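 active = inhibition above the mean inhibition across every tested compound plus 3 SD, cut at about 22% in these data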;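 also: 0% = DMSO only wells and the 100% control is not disclosed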
Target sequence (Q00G26 whole entry, looked up): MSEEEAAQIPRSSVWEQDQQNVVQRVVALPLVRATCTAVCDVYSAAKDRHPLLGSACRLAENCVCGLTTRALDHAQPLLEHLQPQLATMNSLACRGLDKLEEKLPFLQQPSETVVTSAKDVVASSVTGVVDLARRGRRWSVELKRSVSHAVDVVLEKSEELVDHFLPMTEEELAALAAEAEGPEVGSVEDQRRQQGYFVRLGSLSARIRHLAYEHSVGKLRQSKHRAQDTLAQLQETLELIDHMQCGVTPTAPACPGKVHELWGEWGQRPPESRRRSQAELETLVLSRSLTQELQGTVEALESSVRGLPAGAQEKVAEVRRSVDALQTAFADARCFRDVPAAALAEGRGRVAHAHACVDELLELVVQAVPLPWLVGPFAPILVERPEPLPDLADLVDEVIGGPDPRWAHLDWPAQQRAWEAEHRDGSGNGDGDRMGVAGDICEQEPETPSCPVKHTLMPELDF
Target sequence (Q8WTS1 whole entry, looked up): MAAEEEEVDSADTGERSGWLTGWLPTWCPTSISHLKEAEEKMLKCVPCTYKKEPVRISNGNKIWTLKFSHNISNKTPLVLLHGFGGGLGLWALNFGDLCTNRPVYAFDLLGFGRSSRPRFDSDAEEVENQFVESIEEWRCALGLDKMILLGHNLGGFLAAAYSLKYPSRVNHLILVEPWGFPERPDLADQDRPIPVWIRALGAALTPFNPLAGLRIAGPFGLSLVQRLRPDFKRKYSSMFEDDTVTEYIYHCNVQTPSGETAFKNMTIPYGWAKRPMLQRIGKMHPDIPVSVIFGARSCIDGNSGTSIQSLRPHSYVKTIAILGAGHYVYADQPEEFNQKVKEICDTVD
Peg3 prom inh-2 = confirmation of Peg3 promoter inhibitors | hit rate 84% among 1,300 | inhibition, % at 20 µM | AID 602417 | shares compounds with Peg3 prom inh-1 | HeLa PEG-Prom luciferase reporter, luminescence, overnight;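 active = at 20 µM dose, 40% or more inhibition averaged across four replicates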
* marks the source's active call; other numbers are inactive results; ? = inconclusive; / = no result shown. Sampled rows, rich in hits. Any-hit rate of the full collection: about 3%.

SMILES | EWS-Fli block | PAX8 inh HTS | Shn3 inh set2 | MITF TRPM1 inh | Peg3 prom inh-1 | ABHD5-PLIN5 inh | Peg3 prom inh-2
COc1ccc(-c2cc(C(F)F)n3ncc(C(=O)n4ccnc4C)c3n2)cc1 | / | 6.7 | 19.5 | 26.1 | 54.6* | 1.8 | 94.8*
Cc1cc(C(=O)Nc2ccc3ccccc3c2)oc1C | -139.1 | -141.2 | -65.4 | -66.1 | -304.1 | -2.1 | /
Cc1noc(C)c1NC(=O)N(C)C[C@H]1OCCCC[C@@H](C)Oc2ccc(NC(=O)C3CCCCC3)cc2C(=O)N([C@@H](C)CO)C[C@H]1C | -0.2 | -8.3 | / | / | / | / | /
O=C(NCC[C@@H]1CC[C@@H](NC(=O)C2CC2)[C@H](CO)O1)c1cc(Cl)cc(Cl)c1 | -0.4 | / | / | / | / | / | /
CC(C)N1CC2=C(OC(N)=C(C#N)C2c2cccnc2)/C(=C/c2cccnc2)C1 (stereo not given) | / | -3.9 | -18.3 | -10.3 | 8.4 | 0.9 | /
CC(=O)c1cccc(-c2csc3ncnc(Sc4nnnn4C)c23)c1 | -2.2 | 113.7* | 95.2* | / | 87.5* | 5.5 | 85.2*
Cc1cccc(S(=O)(=O)N2C[C@H](O)COC[C@@H]3O[C@H](CC(=O)N4CCN(C)CC4)CC[C@H]32)c1 | -5.8 | -3.8 | / | / | / | / | /
CC1(Cc2cc(Cl)ccc2C(F)(F)F)C(=O)Nc2ccc(OC(F)(F)F)cc21 (stereo not given) | / | / | 3.7 | / | 52.0* | -20.0 | 12.7
Cc1ccc(S(=O)(=O)NC(CC(C)C)C(=O)NCC(c2ccco2)N2CCCCC2)cc1 (stereo not given) | / | / | 47.4 | 59.0 | 74.7* | -6.4 | 85.1*
CCNC(=O)[C@@H]1[C@@H](CO)[C@@H]2Cn3c(ccc(-c4ccc(OC)cc4)c3=O)[C@@H]2N1Cc1nccs1 | 4.2 | / | / | / | / | / | /
COc1ccc(C)cc1Nc1n[n+](-c2ccccc2)c(-c2ccc(N(C)C)cc2)s1 | 9.8 | 30.7 | 47.2 | 33.5 | 61.6* | 4.8 | 50.0*
COc1ccc(-c2cc(-c3ccc(F)cc3)nc(N3CCN(C)CC3)n2)cc1 | / | / | -6.6 | 18.4 | 79.8* | 8.6 | 58.1*
C[C@@H]1CN([C@@H](C)CO)C(=O)c2cc(N(C)C)ccc2O[C@@H](C)CCCCO[C@H]1CN(C)C(=O)Cc1ccccc1 | 2.7 | -3.0 | / | / | / | / | /
C[C@@H](NCCCn1cnc2c(OCc3ccccc3)ncnc21)c1cccc2ccccc12 | -16.2 | 19.4 | -11.8 | 68.8* | 91.9* | 4.7 | 86.2*
O=C(C[C@@H]1CC[C@@H]2[C@H](COC[C@@H](O)CN2C(=O)C2CC2)O1)NCc1ccncc1 | 7.4 | -4.9 | / | / | / | / | /
CC1CCN(c2ccc(-c3cccs3)nn2)CC1 | 88.9* | 84.5* | 54.9 | 79.3* | 82.5* | 0.5 | 77.5*
O=c1cc(-c2ccc(O)cc2)oc2ccc3ccccc3c12 | 88.6* | 110.3* | ? | 83.1* | 66.9* | 0.5 | 74.7*
COc1ccc(S(=O)(=O)Nc2ccc3c(c2)C(=O)N([C@@H](C)CO)C[C@H](C)[C@H](CN(C)C(=O)CCCN(C)C)OCCCC[C@H](C)O3)cc1 | -12.1 | 5.2 | / | / | / | / | /
O=C1/C(=C/c2ccccc2Cl)SC(=S)N1CCCC(=O)N(CCO)c1ccccc1 | / | 34.4 | 59.3 | 8.6 | 66.7* | 18.9 | 90.9*
O=c1c2ccccc2sc2nc(CCl)nn12 | 14.8 | / | -9.2 | -6.8 | 103.5* | -2.7 | 93.3*
COc1ccc(/C=C/C(=O)c2ccc3c4c(cccc24)CC3)cc1OC | / | -6.2 | 12.8 | -7.4 | 69.1* | 5.9 | 83.8*
COc1ccc(C(=O)Nc2nc3ccccc3s2)c(OC)c1 | 91.3* | 105.9* | 92.8* | 83.7* | 106.7* | -0.5 | 98.6*
Cc1ccc(S(=O)(=O)Nc2ccc3c(c2)C(=O)N([C@H](C)CO)C[C@H](C)[C@H](CN(C)Cc2ccc(C(F)(F)F)cc2)OCCCC[C@@H](C)O3)cc1 | 0.9 | 25.2 | / | / | / | / | /
S=C(NN=C(c1ccccc1)c1ccccn1)N(Cc1ccccn1)Cc1ccccn1 | 6.5 | / | 90.8* | 82.8* | 106.5* | -12.1 | 100.7*
COc1ccc2c(c1OC)C(=O)N1c3ccccc3C(=O)N(c3ccccc3F)C21 (stereo not given) | / | / | 80.2 | 8.7 | 61.6* | -2.8 | 44.6*
SMILES | EWS-Fli block | PAX8 inh HTS | Shn3 inh set2 | MITF TRPM1 inh | Peg3 prom inh-1 | ABHD5-PLIN5 inh | Peg3 prom inh-2
CCSc1nnc(NC(=O)C2Cc3ccccc3CN2S(=O)(=O)CC)s1 (stereo not given) | -10.5 | -25.6 | -39.2 | -36.3 | -246.4 | 0.4 | /
COc1ccc(Nc2nccc(-c3cccc(N)c3)n2)cc1 | -58.8 | -429.3 | -174.1 | -4.5 | 72.6* | 1.4 | -117.0
CCOC(=O)c1cnc(Nc2nc3ccccc3o2)nc1C | / | / | 50.0 | 56.9 | 79.0* | -5.2 | 68.6*
COc1ccc2c3c(n(C)c2c1)[C@@H](CO)N(CC1CC1)CC31CN(C(=O)c2ccccc2)C1 | 0.5 | / | / | / | / | / | /
CCC(=O)N1[C@H](CO)[C@@H](c2ccccc2)C12CN(CCC(F)(F)F)C2 | -2.5 | -4.9 | / | / | / | / | /
CC(C)NC(=O)Nc1ccc2c(c1)C(=O)N([C@H](C)CO)C[C@@H](C)[C@@H](CN(C)Cc1ccc(C(F)(F)F)cc1)O2 | 3.1 | -1.7 | / | / | / | / | /
O=c1oc2ccccc2cc1-c1cn2ccccc2n1 | 85.3* | 71.5* | ? | 81.3* | 78.5* | -12.8 | 64.5*
C[C@H]1CN([C@@H](C)CO)C(=O)c2cc(Br)cnc2O[C@@H]1CN(C)CC1CCOCC1 | -10.1 | -10.5 | / | / | / | / | /
Oc1ccc(C[C@H]2CN([C@@H](Cc3ccccc3)CN3CCCC3CN3C(=S)NC[C@@H]3Cc3ccccc3)C(=S)N2CCc2ccccc2)cc1 (stereo not given in full) | 8.5 | 17.2 | / | / | / | 1.9 | /
Cc1ccc(N2CC(C(=O)Nc3nccs3)CC2=O)cc1Cl (stereo not given) | / | / | -7.1 | -13.8 | 89.7* | -2.3 | 94.2*
CC(C)(C)C(=O)Nc1cc2nn(-c3ccccc3)nc2cc1Cl | / | 73.7* | 84.1 | 84.7* | 62.4* | 0.4 | 85.9*
Cc1noc(C)c1NC(=O)Nc1ccc2c(c1)C(=O)N([C@H](C)CO)C[C@H](C)[C@@H](CN(C)Cc1ccncc1)OCCCC[C@@H](C)O2 | -6.3 | -1.4 | / | / | / | / | /
C/C=C(/C)C(=O)O[C@H]1[C@@H](O)c2c(ccc3ccc(=O)oc23)OC1(C)C | 0.7 | -4.0 | -4.3 | 5.3 | 1.9 | 3.3 | /
CCC(=O)N(CC)C[C@@H]1[C@@H](c2ccccc2)[C@H](CO)N1C(C)=O | -8.7 | 4.0 | / | / | / | / | /
CCOc1cc(C=O)cc(N=Nc2cccc([N+](=O)[O-])c2)c1O | 2.0 | 16.7 | 0.2 | 16.4 | 5.1 | 6.6 | /
COC(=O)c1ccc(/C=C/C(=O)c2cccc(OC)c2)cc1 | 36.7 | -149.7 | 0.7 | -32.6 | -19.9 | 14.1 | /
CN(C(=O)OC(C)(C)C)c1ccc(-c2nc3ccccc3s2)cc1 | 87.8* | 92.0* | 81.4 | 94.4* | 90.4* | 2.5 | 92.5*

Source: PubChem BioAssay (several laboratories)
